# High-throughput results (PubChem)
# Marburg entry inh: qHTS for inhibitors of binding or entry into cells for Marburg Virus | Marburg virus pseudotyped entry inhibition, cell reporter | Potency, µM (highest dose often 37.8 µM), without a hit: top-dose activity change, negative = inhibition, actives largely listed as inhibitors | actives 1.8% (n = 300,000); calls by dose curve; tested in HEK293 cells; note: potency is the fitted concentration of half-maximal effect
# LASV entry inh: qHTS for Inhibitors of binding or entry into cells for Lassa Virus; Lassa virus pseudotype entry inhibition, cell reporter; Potency, µM (titrated, usually from 37.9 µM), inactives show at the top dose activity change, negative = inhibition, hits mostly inhibitors; actives 1.2% (n = 300,000); AID 540256, 2011; calls by dose curve; tested in HEK293 cells; note: potency is the fitted concentration of half-maximal effect; nearly all actives have a fitted effect of over 50% in size
# HCMV inh: qHTS Assay for inhibitors of the human cytomegalovirus (HCMV); activity change, negative = inhibition, % at 57.5 µM; actives 4.5% (n = 410,000); HFF cells, HCMV-luciferase reporter, 72 h; stronger effect = lower value; in the data active = activity change below about -60%; inconclusive = no clear call, values can overlap the other calls; inactive = above about -39%
#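 Screen run at 2 compound doses on HFFs infected with reporter HCMV, MOI 1 PFU/cell. Luciferase activity from cell lysates at 72 h post infection gave inhibition relative to buffer-only and Salinomycin wells.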
# FMDV antiviral: High Throughput Screening for Foot and Mouth Disease Virus Antivirals; Potency, µM (highest dose often 57.9 µM), inactives show at the top dose activity change, negative = inhibition, most hits filed as inhibitors; FMDV antiviral cell-based qHTS; actives 1.2% (n = 410,000); calls by dose curve; tested in HEK293T cells; note: read-out not given here; potency is the fitted concentration of half-maximal effect; nearly all actives have a fitted effect of over 45% in size
# HCV inhibitor: qHTS Assay for Inhibitors of Hepatitis C Virus (HCV); Huh7.5.1 HCVcc-Cre infection, luciferase reporter, 44 h; Potency, µM (series often up to 41.8 µM), for inactives: top-dose activity change, negative = inhibition, hits mostly inhibitors; actives 3.4% (n = 340,000); active = well fitted inhibition curve with a large enough effect; inconclusive = small, poorly fitted or top-dose-only effect, or another doubt; inactive = no such curve, though single readings can be large or run the other way; note: potency is the fitted concentration of half-maximal effect
#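 Cells (1,000/well) were plated 4 h before compound, then infected with HCVcc-Cre virus (~0.5 moi). After 44 h further culture, infection was read as luciferase luminescence following a 15 min substrate incubation at room temperature.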
# The depositor's hits bear a star; ? = inconclusive; . = no result shown; ! = not confirmed by another sample; [ ] = another dose, or the depositor's remark. Compounds with a hit are over-represented: about 7.9% of the library has one in this group of screens. % is set by controls: 0 for no effect and ±100 for the full control effect.
SMILES,Marburg entry inh,LASV entry inh,HCMV inh,FMDV antiviral,HCV inhibitor
Cn1c(Sc2nc3ccccc3n2C)nc2ccccc21,?,?,-95*,-13%,-8%
CO/N=C/c1ccc(N2CCN(C(=O)c3cccc(C(F)(F)F)c3)CC2)c([N+](=O)[O-])c1,?,-2%,-22,?,?
COc1ccc2c3c([nH]c2c1)[C@H](CO)N(C(=O)C1CCC1)CC31CCN(C(=O)c2ccncc2)CC1,.,.,11,.,.
Cc1ccc(-c2nc(Nc3cccc(O)c3)c3ccccc3n2)cc1,.,.,?,-24%,28µM*
CC(=O)Nc1ccc(NC(=O)COC(=O)C2(c3ccc(Cl)cc3)CCCC2)cc1,13µM*,?,?,28µM*,?
CCOC(=O)c1ccc(NC(=O)C(C)Sc2nc(=O)cc(N)n2CCc2ccccc2)cc1 (configuration not stated),5µM*,-3%[46.1 µM],2,-12%,.
CCCS(=O)(=O)c1c(S(=O)(=O)CCC)c2cc(-c3ccncc3)ccn2c1C(=O)OC,5.6µM*,0%,160,23%,-28%
Cc1nc(NC(=O)c2ccc(Cl)cc2)nc2cc3c(cc12)OCO3,29%,6%,-4,-22%,6%
O=C(NC1CCN(Cc2ccccc2)CC1)c1cccc(S(=O)(=O)Nc2ccc(SC(F)F)cc2)c1,.,.,-30,?,2.8µM*
CCCn1c(SCC(=O)Nc2cccc(S(=O)(=O)NC3=NCCCCC3)c2)nc2ccccc2c1=O,?,-23%,-30,32µM*,-18%
O=C(NCCc1ccccc1F)c1ccc2c(c1)OCCO2,?,0.89µM*,-99*,2.8µM*,4%
Cc1ccc2occ(CN3CCOc4ccc(C(C)(O)COc5ccccc5)cc4C3)c(=O)c2c1 (configuration not stated),.,.,.,-21%,.
CC(C)CO/N=C1\C[C@@H](O)[C@@H](O)[C@@H]2[C@@H]3C(=O)N(c4ccc(F)cc4F)C(=O)[C@@H]3CC[C@@H]12,-10%[14.2 µM],.,.,.,.
COC[C@@H](O)[C@H]1OCc2ccccc2[C@@H]1C=Cc1ccccc1,-37%[14.2 µM],.,.,.,.
CCN(C[C@H]1N[C@@](Cc2ccccc2)(C(=O)OC)[C@H]2C(=O)N(C)C(=O)[C@@H]12)S(=O)(=O)c1ccc(C(F)(F)F)cc1,.,.,-8,-24%,?
CCN(CC)C(=O)[C@H]1C[C@H](CC(=O)NCCN2CCOCC2)C(=O)N2CCc3c([nH]c4cc(-c5ccco5)ccc34)[C@]12C,.,.,15,-6%,?
Cc1cc(C(=O)CSc2nc3ccccc3c(=O)[nH]2)c(C)n1CC1CCCO1 (configuration not stated),?,-25%,?,?,11µM*
COc1ccc(C)cc1NC(=O)CN1C(=O)c2ccccc2S1(=O)=O,.,.,-60*,-14%,-6%
CCOc1ccc(OCCSc2ccc(S(=O)(=O)N3CCN(C)CC3)cn2)cc1,.,.,0,-21%,11µM*
CC(C)(C)Cc1c(-c2ccc(F)cc2)nc2ccc(Br)cn12,.,.,-76*,-28%,.
Cn1c(=O)c2c(nc(N3CCN(c4ccccn4)CC3)n2Cc2ccccc2Cl)n(C)c1=O,?,21µM*,-1,7%,?
O=C1CC(c2ccccc2Cl)CC(O)=C1C=Nc1ccccc1 (configuration not stated),-15%,?,-73*,10%,4%
CCc1c(C)c(C#N)c2[nH]c3ccccc3n2c1=S,2%[46.1 µM],?,-102*,?,?
Cc1c(C(=O)NCC2Cc3cccc(-c4cncnc4)c3O2)c(-c2ccccc2)nn1-c1ccccc1 (configuration not stated),.,.,.,-6%,.
Cc1cccc(CNc2cc(-c3ccccc3C)ncn2)c1,.,.,.,-25%,.
SMILES,Marburg entry inh,LASV entry inh,HCMV inh,FMDV antiviral,HCV inhibitor
COc1ccc(C(=O)C2CCCN(C/C=C/c3ccccc3OC)C2)c(OC)c1 (configuration not stated),?,-12%[46.1 µM],-61*,-8%,?
Cc1ccc(CNC(=O)C(=O)NCC2OCCCN2S(=O)(=O)c2ccc(F)cc2)cc1 (configuration not stated),-16%,-13%,-10,-16%,.
Cc1cc(=O)c(C(=O)O)c(C)n1-c1ccccc1,6%,25%,-62*,0%,-16%
CCOC(=O)N1CCN(C(=O)CSCC(=O)Nc2nc(-c3ccc(OC)cc3)cs2)CC1,?,-19%,14,?,?
CCN(C(=O)COC(=O)CNC(=O)C12CC3CC(CC(C3)C1)C2)C1CCS(=O)(=O)C1 (configuration not stated),15%,5%,-102*,0%,-7%
COCCNc1nc(NCc2ccc(NC(C)=O)cc2)c2sc(-c3ccccc3)cc2n1,.,.,-98*,-7%,.
O=[N+]([O-])c1cnc(Sc2ccncn2)s1,.,.,-99*,40µM*,7.1µM*
COc1ccc(CCC(=O)NC2CC(=O)N(c3ccc(C)cc3)C2)cc1 (configuration not stated),.,-1%[46.1 µM],3,-17%,.
CN(C)CC[C@@H](c1ccc(Br)cc1)c1ccccn1,8.9µM*!,?,?,-25%,?
COc1ccccc1N1CCN(c2ncnc3c2nc2n3CCCC2)CC1,-22%[46.1 µM],-22%[46.1 µM],-25,?,.
N#Cc1ccccc1OCC(=O)Nc1cccc(S(=O)(=O)N2CCCCCC2)c1,?,?,4,-5%,?
CC(=O)CSc1ncnc2sc3c(c12)CCCC3,?,-13%,6,-11%,10µM*
COc1cccc(C(=O)Nc2ccc(C(=O)c3ccccc3)cc2)c1,.,.,?,-11%,10µM*
O=C(Nc1cccc(C(F)(F)F)c1)N1CCC(CN2CCCCCC2)CC1,.,4%[46.1 µM],-11,-9%,.
N#Cc1cc([N+](=O)[O-])c(-n2nnc3ccccc32)c([N+](=O)[O-])c1,?,0%,.,7%,-14%
O=C(CN1c2cccc3cccc(c23)S1(=O)=O)Nc1ccccc1Br,.,.,-19,-27%,-16%
NCCCC(O)(P(=O)(O)O)P(=O)(O)O,.,.,.,3%,.
COc1ccc(-c2nc3ccc(Br)cn3c2Cc2cccc(Cl)c2)cc1OC,.,.,?,-15%,.
CCN(CC)c1ccc(C=C2C(=O)NC(=S)NC2=O)cc1,.,.,-29,22µM*,?
CC(C)N(C(=O)C[n+]1ccc(/C=N/O)cc1)C(C)C,18%,12%,-19,-9%,21%
O=C(NCCS(=O)(=O)N1CCN(c2ccccc2F)CC1)C(c1ccccc1)c1ccccc1,.,-13%[46.1 µM],-28,-10%,.
COc1ccc(S(=O)(=O)NCC(c2ccco2)S(=O)(=O)c2ccc(C)cc2)cc1C (configuration not stated),.,?,-14,69%,.
COc1cccc(/C=N/NC(=O)c2ccoc2C)c1O,.,.,-82*,-29%,10µM*
COc1ccc(CCNC(=O)COc2coc(CN3c4ccccc4CC3C)cc2=O)cc1OC (configuration not stated),?,?,?,22µM*,11µM*
c1cc2c(cn1)cnc1cscc12,-4%,6%,-63*,13%,-3%
COc1ccc(CCN(C)CC(O)COC(c2ccc(F)cc2)c2ccc(F)cc2)cc1OC (configuration not stated),5.6µM*,?,3,-11%,?
Cc1cccc(CS(=O)(=O)c2ncc(Cl)c(C(=O)Nc3nc4ccc(F)cc4s3)n2)c1,2%[46.1 µM],?,-60*,16µM*,.
